Source: PubChem BioAssay (NCATS)
Where “and” joins values, the source holds several entries; their conditions need not be identical. Equal values may be shown once. Results filed as inconclusive are left out. Calls of active or inactive are those of the source. Unless noted, calls come from the whole dose curve; as a rule, active = well fitted curve in the direction sought with a large enough effect; inconclusive = small, poorly fitted or top-dose-only effect, or another doubt; inactive = no such curve, though single readings can be large; an effect the other way counts as inactive or inconclusive.

What was measured:
[1] = Validation screen for small molecules that induce genotoxicity in human embryonic kidney (HEK293T) cells expressing luciferase-tagged ELG1 (AID 493106); note: 0% is about no effect
Outline: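 ELG1-luciferase reporter readout (ONE-Glo, 30 min, room temperature) after 16 hr compound treatment at 37 °C of HEK293T cells at 2,000 per well. Rising luminescence flags genotoxic stress.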

[2] = target: ATPase family AAA domain-containing protein 5 (Homo sapiens) (UniProt Q96QE3); assay: Validation screen for small molecules that inhibit ELG1-dependent DNA repair in human embryonic kidney (HEK293T) cells expressing luciferase-tagged ELG1 (AID 493107);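 note: series mostly up to about 46 µM; % is set by controls: 0 for no effect and ±100 for the full control effect; inhibitors lower the ELG1-luciferase luminescence signal; nearly all actives have a fitted effect of over 70% in size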
Outline: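 Luciferase read-out, ONE-Glo, 30 min at room temperature, follows 16 h co-exposure at 37 C of compound and the DNA-damaging agent 5-fluorouridine. Cells: HEK293T with ELG1-luciferase fusion, 2,000 per well, DMSO as vehicle.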

[3] = target: Thyrotropin-releasing hormone receptor (Homo sapiens) (UniProt P34981); assay: qHTS for Small Molecule Agonists and Allosteric Enhancers of Human TRH Receptor: Validation Screen for Agonists (AID 493127;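 active = calcium activation more than 3 SD above the typical response in the agonist read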;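 note: intracellular calcium rise by fluo-8 fluorescence before TRH EC20 addition; 0% is about no effect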); settings: TRH receptor agonist cell assay; at 2 µM; stronger effect = higher value
Outline: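 Compound-evoked intracellular calcium release in fluo-8-loaded TRHR cells, read kinetically on FDSS (Ex 480/Em 530, 1 s/cycle) after 23 nL pintool transfer. Agonist phase preceded 10 nM TRH EC20 addition.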

[4] = Nrf2 qHTS screen for inhibitors: Validation (AID 493153; active = well fitted inhibition curve with a large enough effect in the main read-out, with a control signal flat, not every such curve was filed as active); settings: Potency: luciferase luminescence; viability change: measured here: cytotoxicity max response
Outline: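 Concentration-response on A549 ARE_Fluc reporter cells exposed 18-24 h at 37 C, 5% CO2. Cytotoxicity read first by CellTiter-Fluor fluorescence (Ex 405/Em 525), then Nrf2 inhibition by BugLite luminescence after 15 min.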

[5] = qHTS for Inhibitors of Cell Surface uPA Generation: Validation Assay (AID 493164);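 note: RAW 264.7 macrophage cells exposed to compound for 18 h; 0% is about no effect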
Outline: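 ATP-Lite luminescence read-out: ATP remains high when uPA activity-dependent LF translocation into the cytoplasm is blocked. RAW 264.7 cells, 18 h compound exposure at 37 C; 7-point titration, 2.45 nM to 38.3 uM final.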

[6] = target: Galactokinase (Homo sapiens) (UniProt P51570); assay: qHTS Validation Assay for Inhibitors of Human Galactokinase (GALK) (AID 493189); note: 0% is about no effect
Outline: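 GALK (5 nM) with 35 uM ATP and 100 uM galactose in HEPES pH 8.0 with MgCl2, NaCl, DTT and BSA. Reaction ran 1 h at room temperature. Residual ATP read by Kinase-Glo Plus luminescence.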

[7] = Validation screen for small molecules that induce DNA re-replication in SW480 colon adenocarcinoma cells (AID 504364); note: 0% is about no effect
Outline: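 Image-based DNA content read-out: Hoechst stain 40 min, total nuclear fluorescence intensity (ex 405 nm, em 500-530 nm) after 48 h compound exposure of 250 SW480 cells/well at 37 C, 5% CO2, versus DMSO vehicle.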

[8] = target: Peptidyl-prolyl cis-trans isomerase NIMA-interacting 1 (Homo sapiens) (UniProt Q13526); assay: qHTS Validation Assay to Find Inhibitors of Pin1 (AID 504536; active = well fitted inhibition curve with a large enough effect in the polarisation, with a control signal flat, not every such curve was filed as active; the % refers to the polarisation;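 note: 0% = full Pin1 enzyme wells and -100% = no-enzyme wells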)
Outline: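 Fluorescence polarization competition: compounds (titration) displace HiFluor-488-labeled Pin1-1b peptide from Pin1 (0.3 uM final) in pH 7.5 HEPES buffer with DTT, 10 min at room temperature; %Activity normalized to no-enzyme wells, curves fitted.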

[9] = target: Phosphoglycerate kinase, glycosomal (Trypanosoma brucei brucei) (UniProt P07378); assay: qHTS Validation Assay to Find Inhibitors of Phosphoglycerate Kinase (AID 504547);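 note: control wells lack PGK and mark full inhibition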
Outline: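 In TEA buffer (100mM, pH 7.6) containing 5mM MgCl2 and 0.01% Tween-20, the GAPDH-coupled PGK reaction proceeded for 60 minutes at room temperature before a single luminescence reading using Kinase-Glo Plus.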

[10] = target: phosphoglycerate mutase (Leishmania major) (UniProt Q4Q090); assay: qHTS Validation Assay to Find Inhibitors of Phosphoglycerate Mutase (AID 504548); note: series mostly up to about 58 µM; % is set by controls: 0 for no effect and ±100 for the full control effect
Outline: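 Lm PGAM 1.25nM final; 100 mM TEA pH 7.6, 5 mM MgCl2, 0.01% Tween-20; 45 min RT; Kinase-GloPlus, 10 min; end-point luminescence. Enzyme-free wells as negative controls.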

Sequence of Phosphoglycerate kinase, glycosomal (Trypanosoma brucei brucei) (P07378 whole entry, looked up): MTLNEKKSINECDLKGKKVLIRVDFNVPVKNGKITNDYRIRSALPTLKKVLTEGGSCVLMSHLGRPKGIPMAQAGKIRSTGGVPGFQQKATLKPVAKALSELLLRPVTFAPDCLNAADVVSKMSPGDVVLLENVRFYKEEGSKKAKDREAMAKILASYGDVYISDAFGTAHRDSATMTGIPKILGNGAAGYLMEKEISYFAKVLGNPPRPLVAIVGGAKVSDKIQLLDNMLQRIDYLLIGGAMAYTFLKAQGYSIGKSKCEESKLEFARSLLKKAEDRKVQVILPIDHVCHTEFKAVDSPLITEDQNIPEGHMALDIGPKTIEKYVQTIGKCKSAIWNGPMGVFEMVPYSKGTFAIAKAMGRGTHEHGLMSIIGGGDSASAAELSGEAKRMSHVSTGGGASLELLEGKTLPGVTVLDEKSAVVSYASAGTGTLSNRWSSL
Sequence of Thyrotropin-releasing hormone receptor (Homo sapiens) (P34981 whole entry, looked up): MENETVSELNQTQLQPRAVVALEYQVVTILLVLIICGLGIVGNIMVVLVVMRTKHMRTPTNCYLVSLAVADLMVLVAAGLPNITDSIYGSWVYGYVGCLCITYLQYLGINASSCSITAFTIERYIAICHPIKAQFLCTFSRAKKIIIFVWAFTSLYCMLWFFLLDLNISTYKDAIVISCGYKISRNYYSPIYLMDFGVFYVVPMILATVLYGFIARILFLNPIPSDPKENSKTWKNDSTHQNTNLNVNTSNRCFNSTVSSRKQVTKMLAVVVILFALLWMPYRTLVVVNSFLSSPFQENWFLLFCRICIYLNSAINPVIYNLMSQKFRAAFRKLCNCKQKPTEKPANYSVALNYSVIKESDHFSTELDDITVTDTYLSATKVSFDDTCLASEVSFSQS
Sequence of phosphoglycerate mutase (Leishmania major) (Q4Q090 1-553): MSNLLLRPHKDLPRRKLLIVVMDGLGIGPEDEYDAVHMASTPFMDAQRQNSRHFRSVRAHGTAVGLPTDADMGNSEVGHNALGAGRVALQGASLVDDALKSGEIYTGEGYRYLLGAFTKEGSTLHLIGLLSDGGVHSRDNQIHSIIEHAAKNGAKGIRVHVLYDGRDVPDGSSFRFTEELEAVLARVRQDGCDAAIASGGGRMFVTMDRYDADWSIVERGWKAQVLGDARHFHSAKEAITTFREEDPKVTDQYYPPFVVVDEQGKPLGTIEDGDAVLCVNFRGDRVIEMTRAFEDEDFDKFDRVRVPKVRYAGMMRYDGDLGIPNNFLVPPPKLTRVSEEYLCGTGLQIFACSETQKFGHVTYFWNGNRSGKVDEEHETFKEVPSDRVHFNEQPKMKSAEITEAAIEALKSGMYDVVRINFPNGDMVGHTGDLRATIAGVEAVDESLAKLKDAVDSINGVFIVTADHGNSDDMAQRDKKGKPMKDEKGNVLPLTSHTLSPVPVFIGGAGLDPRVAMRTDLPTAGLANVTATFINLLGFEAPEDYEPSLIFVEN
Sequence of Peptidyl-prolyl cis-trans isomerase NIMA-interacting 1 (Homo sapiens) (Q13526 whole entry, looked up): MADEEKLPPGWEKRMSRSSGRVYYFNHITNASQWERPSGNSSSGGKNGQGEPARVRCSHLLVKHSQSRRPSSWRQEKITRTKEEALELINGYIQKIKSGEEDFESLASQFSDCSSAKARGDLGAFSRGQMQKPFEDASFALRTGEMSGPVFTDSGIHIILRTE
Sequence of Galactokinase (Homo sapiens) (P51570 whole entry, looked up): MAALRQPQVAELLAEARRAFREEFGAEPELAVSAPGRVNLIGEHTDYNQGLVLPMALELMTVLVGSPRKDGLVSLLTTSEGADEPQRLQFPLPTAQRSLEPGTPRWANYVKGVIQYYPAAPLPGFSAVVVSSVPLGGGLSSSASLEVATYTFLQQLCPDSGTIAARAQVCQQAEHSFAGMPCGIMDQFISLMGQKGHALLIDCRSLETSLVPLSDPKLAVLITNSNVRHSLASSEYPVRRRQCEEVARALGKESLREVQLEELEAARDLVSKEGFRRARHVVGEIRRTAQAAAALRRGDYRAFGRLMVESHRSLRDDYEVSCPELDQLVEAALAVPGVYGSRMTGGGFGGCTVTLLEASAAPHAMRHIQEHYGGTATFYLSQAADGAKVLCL
Sequence of ATPase family AAA domain-containing protein 5 (Homo sapiens) (Q96QE3 whole entry, looked up, the tested form may be a part): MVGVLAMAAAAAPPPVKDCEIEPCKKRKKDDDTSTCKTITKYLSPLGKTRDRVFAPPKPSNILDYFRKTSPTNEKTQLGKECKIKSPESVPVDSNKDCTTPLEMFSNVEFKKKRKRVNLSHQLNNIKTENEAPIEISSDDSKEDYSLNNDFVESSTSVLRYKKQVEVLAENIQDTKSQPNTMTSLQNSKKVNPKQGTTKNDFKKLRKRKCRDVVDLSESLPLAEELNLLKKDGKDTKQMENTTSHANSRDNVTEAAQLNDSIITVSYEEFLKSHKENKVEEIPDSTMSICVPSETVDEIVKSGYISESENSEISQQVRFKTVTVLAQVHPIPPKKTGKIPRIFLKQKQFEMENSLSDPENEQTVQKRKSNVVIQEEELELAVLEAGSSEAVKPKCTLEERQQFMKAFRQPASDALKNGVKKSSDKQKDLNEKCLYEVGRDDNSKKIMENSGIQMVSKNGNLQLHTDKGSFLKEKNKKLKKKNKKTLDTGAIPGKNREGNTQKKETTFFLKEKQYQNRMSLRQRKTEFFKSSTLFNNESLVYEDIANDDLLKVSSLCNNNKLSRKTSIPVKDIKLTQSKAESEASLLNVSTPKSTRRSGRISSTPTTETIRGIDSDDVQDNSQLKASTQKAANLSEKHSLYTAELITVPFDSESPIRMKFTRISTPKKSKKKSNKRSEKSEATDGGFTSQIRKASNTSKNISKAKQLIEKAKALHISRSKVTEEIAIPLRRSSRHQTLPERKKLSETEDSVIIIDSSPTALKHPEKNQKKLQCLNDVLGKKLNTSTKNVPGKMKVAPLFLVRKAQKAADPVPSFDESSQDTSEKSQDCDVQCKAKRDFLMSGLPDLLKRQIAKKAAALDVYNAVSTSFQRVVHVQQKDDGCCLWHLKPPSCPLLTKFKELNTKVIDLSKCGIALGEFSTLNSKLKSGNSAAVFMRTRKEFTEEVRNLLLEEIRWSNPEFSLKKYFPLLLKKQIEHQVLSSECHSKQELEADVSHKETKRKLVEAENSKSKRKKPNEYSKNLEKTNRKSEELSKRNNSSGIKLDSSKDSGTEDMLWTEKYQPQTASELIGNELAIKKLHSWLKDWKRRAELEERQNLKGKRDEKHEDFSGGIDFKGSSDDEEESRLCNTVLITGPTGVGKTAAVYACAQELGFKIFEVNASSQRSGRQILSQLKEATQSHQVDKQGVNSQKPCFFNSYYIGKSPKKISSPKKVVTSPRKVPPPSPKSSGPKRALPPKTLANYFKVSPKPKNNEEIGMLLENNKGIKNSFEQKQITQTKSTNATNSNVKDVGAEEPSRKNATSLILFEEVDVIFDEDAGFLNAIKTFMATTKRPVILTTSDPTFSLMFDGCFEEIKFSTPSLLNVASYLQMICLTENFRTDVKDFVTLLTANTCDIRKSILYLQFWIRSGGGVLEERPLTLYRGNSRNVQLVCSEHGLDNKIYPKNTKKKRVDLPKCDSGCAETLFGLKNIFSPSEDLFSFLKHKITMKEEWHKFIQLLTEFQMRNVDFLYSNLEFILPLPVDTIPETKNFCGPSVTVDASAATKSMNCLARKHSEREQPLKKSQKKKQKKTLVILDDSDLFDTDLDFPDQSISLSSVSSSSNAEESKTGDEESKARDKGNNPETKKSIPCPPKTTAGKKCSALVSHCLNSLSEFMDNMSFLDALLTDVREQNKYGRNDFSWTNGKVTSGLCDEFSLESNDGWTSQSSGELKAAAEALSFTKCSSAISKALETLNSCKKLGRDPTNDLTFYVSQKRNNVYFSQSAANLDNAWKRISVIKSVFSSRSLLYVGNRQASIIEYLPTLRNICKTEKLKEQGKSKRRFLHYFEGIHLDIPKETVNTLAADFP

O=NN(CCCl)C(=O)NCCCl
-0.612%: viability change [4]
inactive: Potency [1] | Potency [2] | activation [3] 0.438% | Potency [4] | outcome [5] | outcome [6] | outcome [7] | outcome [8] | outcome [9] | outcome [10]

CC(C[N+](C)(C)C)OC(N)=O (configuration not stated)
-0.659%: viability change [4]
inactive: Potency [1] | Potency [2] | activation [3] 0.562% | Potency [4] | outcome [5] | outcome [6] | outcome [7] | outcome [8] | outcome [9] | outcome [10]

Oc1ccc(C2CNCCc3c2cc(O)c(O)c3Cl)cc1 (configuration not stated)
0.62%: viability change [4]
inactive: Potency [1] | Potency [2] | Potency [4] | outcome [5] | outcome [6] | outcome [7] | outcome [8] | outcome [9] | outcome [10]

CC(C)(Sc1ccc(CCN(CCCCC2CCCCC2)C(=O)NC2CCCCC2)cc1)C(=O)O
inactive: Potency [1] | Potency [2] | activation [3] 1.5% | outcome [5] | outcome [6] | outcome [7] | outcome [9] | outcome [10]

Cc1cnc(NC(=O)C2=C(O)c3ccccc3S(=O)(=O)N2C)s1
-10.1%: viability change [4]
inactive: Potency [1] | Potency [2] | activation [3] 0.812% | Potency [4] | outcome [5] | outcome [6] | outcome [7] | outcome [8] | outcome [9] | outcome [10]

Nc1nc2c(ncn2COCCO)c(=O)[nH]1
inactive: Potency [1] | Potency [2] | Potency [4] | outcome [5] | outcome [6] | outcome [7] | outcome [8] | outcome [9] | outcome [10]
-1.37%: viability change [4]

O=c1n(CCCN2CCN(c3cccc(Cl)c3)CC2)nc2ccccn12
-3.91%: viability change [4]
inactive: Potency [1] | Potency [2] | Potency [4] | outcome [5] | outcome [6] | outcome [7] | outcome [8] | outcome [9] | outcome [10]

Cn1cnc([N+](=O)[O-])c1Sc1ncnc2nc[nH]c12
-10.4%: viability change [4]
inactive: Potency [1] | Potency [2] | activation [3] 0.875% | Potency [4] | outcome [5] | outcome [6] | outcome [7] | outcome [8] | outcome [9] | outcome [10]

O=C1CCc2cc(OCCCCc3nnnn3C3CCCCC3)ccc2N1
inactive: Potency [1] | Potency [2] | activation [3] 3.38% | outcome [5] | outcome [6] | outcome [7] | outcome [8] | outcome [9] | outcome [10]

CC(C)(C)NCC(O)c1ccc(O)c(CO)c1 (configuration not stated)
inactive: Potency [1] | Potency [2] | activation [3] 0.188% and 0.75% | Potency [4] | outcome [5] | outcome [6] | outcome [7] | outcome [8] | outcome [9] | outcome [10]
-3.99% and 2.04%: viability change [4]

C1COC(NC(C2CC2)C2CC2)=N1
inactive: Potency [1] | Potency [2] | activation [3] -0.312% | Potency [4] | outcome [5] | outcome [6] | outcome [7] | outcome [8] | outcome [9] | outcome [10]
-3.72%: viability change [4]

NCCCC(N)(C(=O)O)C(F)F (configuration not stated)
inactive: Potency [1] | Potency [2] | activation [3] 0.938% | outcome [5] | outcome [6] | outcome [7] | outcome [8] | outcome [9] | outcome [10]

N=c1nc(N2CCCCC2)cc(N)n1O
inactive: Potency [1] | Potency [2] | activation [3] 0% | Potency [4] | outcome [5] | outcome [6] | outcome [7] | outcome [8] | outcome [9] | outcome [10]
-11.3%: viability change [4]

Cc1ccccc1C(OCCN(C)C)c1ccccc1 (configuration not stated)
inactive: Potency [1] | Potency [2] | activation [3] 0.625% | Potency [4] | outcome [5] | outcome [6] | outcome [7] | outcome [8] | outcome [9] | outcome [10]
7.3%: viability change [4]

c1ccc([C@H]2CN3CCSC3=N2)cc1
inactive: Potency [1] | Potency [2] | activation [3] 0.875% | Potency [4] | outcome [5] | outcome [6] | outcome [7] | outcome [8] | outcome [9] | outcome [10]
-0.324%: viability change [4]

NC(N)=NC(=O)c1nc(Cl)c(N)nc1N
-5.66%: viability change [4]
inactive: Potency [1] | Potency [2] | activation [3] 0.812% | Potency [4] | outcome [5] | outcome [6] | outcome [7] | outcome [8] | outcome [9] | outcome [10]

NCCc1ccc(O)c(O)c1
1.72%: viability change [4]
inactive: Potency [1] | Potency [2] | activation [3] 1% | Potency [4] | outcome [5] | outcome [6] | outcome [7] | outcome [8] | outcome [9]

OC(CN1CCC(Cc2ccc(F)cc2)CC1)c1ccc(Cl)cc1 (configuration not stated)
-17.6%: viability change [4]
inactive: Potency [1] | Potency [2] | activation [3] -3.12% | Potency [4] | outcome [5] | outcome [6] | outcome [7] | outcome [8] | outcome [9]

CNC[C@H](O)c1cccc(O)c1
-8.68%: viability change [4]
inactive: Potency [1] | Potency [2] | Potency [4] | outcome [5] | outcome [6] | outcome [7] | outcome [8] | outcome [9] | outcome [10]

CCN(CC)CCCC(C)Nc1ccnc2cc(Cl)ccc12 (configuration not stated)
inactive: Potency [1] | Potency [2] | activation [3] 0.875% | Potency [4] | outcome [5] | outcome [7] | outcome [8] | outcome [9] | outcome [10]
-17.9%: viability change [4]

NS(=O)(=O)c1cc2c(cc1Cl)NC=NS2(=O)=O
inactive: Potency [1] | Potency [2] | activation [3] 1.12% | Potency [4] | outcome [5] | outcome [6] | outcome [7] | outcome [8] | outcome [9] | outcome [10]
-3.76%: viability change [4]

Nc1ccc(S(=O)(=O)Nc2ccnn2-c2ccccc2)cc1
-5.45%: viability change [4]
inactive: Potency [1] | Potency [2] | activation [3] 1.12% | Potency [4] | outcome [5] | outcome [6] | outcome [7] | outcome [8] | outcome [9] | outcome [10]

CC(C)C[C@H](NC(=O)[C@@H](O)[C@H](N)Cc1ccccc1)C(=O)O
inactive: Potency [1] | Potency [2] | activation [3] 0.938% | outcome [6] | outcome [7] | outcome [8] | outcome [9] | outcome [10]

CCC(C)N(C)C(=O)c1cc2ccccc2c(-c2ccccc2Cl)n1 (configuration not stated)
inactive: Potency [1] | Potency [2] | activation [3] -6.5% | Potency [4] | outcome [5] | outcome [6] | outcome [7] | outcome [8] | outcome [9] | outcome [10]
-9.44%: viability change [4]
